Laboratory results from PubChem BioAssay.

Target: Torsin-1A (Homo sapiens) (UniProt O14656)
Assay: torsin A binders from cell lysate, primary screen, small-molecule microarray, wild-type, 635/667 nm (AID 1149)
Details: COS7 hTOR1A-WT lysate, 635 nm fluorescence, higher = more signal

Sequence of Torsin-1A (Homo sapiens) (O14656 whole entry, looked up): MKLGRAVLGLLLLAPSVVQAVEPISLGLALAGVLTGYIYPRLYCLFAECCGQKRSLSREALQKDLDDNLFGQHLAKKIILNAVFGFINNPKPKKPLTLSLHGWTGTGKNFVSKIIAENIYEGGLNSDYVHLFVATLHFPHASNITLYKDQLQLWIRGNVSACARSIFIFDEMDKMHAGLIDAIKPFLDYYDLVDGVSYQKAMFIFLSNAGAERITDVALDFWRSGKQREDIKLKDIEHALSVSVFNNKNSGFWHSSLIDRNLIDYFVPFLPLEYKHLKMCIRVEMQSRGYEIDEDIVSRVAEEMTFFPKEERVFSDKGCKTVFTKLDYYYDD

Compound	composite z-score
CCOC(=O)C[C@H]1[C@H](OC(=O)c2ccccc2-c2ccccc2)[C@@H](NC(=O)c2ccc3ccccc3c2)c2cc(OCCCO)ccc2N1C(=O)c1ccccc1	0.0464
O=C1OCCC=C[C@H]2OC34C=CCN(Cn5nnc6ccccc65)C(=O)[C@H]3N(CCCO)C(=O)[C@@H]4C12 (stereo not given in full)	-0.444
O=C(C1N=C(c2ccc(OCCCO)cc2)N(c2ccccc2)O1)N1CCCCC1 (stereo not given)	0.407
CCCCC[C@H]1OC[C@@]23C=C(Br)[C@@H](CC12)[C@@]1(CO1)C3=O (stereo not given in full)	-0.695
C=CC[C@]1(C(=O)N2CCCCC2)N=C(c2ccc(OCCCO)cc2)O[C@H]1c1ccccc1CN=[N+]=[N-]	0.0016
COCCCNC(=O)[C@@H]1c2ccccc2C(=O)N(C(C)C)[C@H]1c1ccc(CO)cc1	-0.17
CCCCN1CC=CC23O[C@@H]4/C=C\CCC(C)OC(=O)C4[C@H]2C(=O)N(CCCO)[C@@H]3C1=O (stereo not given in full)	-1.54
CN(C)C(=O)[C@]1(CCC(=O)OC(C)(C)C)N=C(c2ccc(OCCCO)cc2)O[C@@H]1c1ccccc1CN=[N+]=[N-]	1.53
C=CCNC(=O)[C@@H]1[C@H]2C(=O)O[C@H](c3ccccc3)[C@H](c3ccccc3)N2[C@H](c2ccc(OCCO)cc2)[C@@]12C(=O)N(C(=O)OCCOC)c1ccc(C#Cc3ccc(OC)cc3)cc12	0.105
CCCN1C(=O)[C@@]2(Cc3ccccc31)N=C(c1ccc(OCCCO)cc1)O[C@H]2c1ccccc1	1.71
CC1CC/C=C\[C@H]2OC34C=CCN(Cc5ccccc5)C(=O)[C@H]3N(C(CO)C(C)C)C(=O)[C@@H]4C2C(=O)O1 (stereo not given in full)	0.505
C=C(COC)/C(=C/C[C@H](OC(=O)c1ccncc1)c1ccc(CO)o1)c1cnc2ccccc2c1	0.299
COc1ccc(C#Cc2ccc3c(c2)[C@]2(C(=O)N3)[C@H](c3ccc(O)cc3)N3[C@H](c4ccccc4)[C@H](c4ccccc4)OC(=O)[C@H]3[C@@H]2C(=O)Nc2nc3ccccc3s2)cc1	1.16
[N-]=[N+]=Nc1ccccc1C[C@@]1(C(=O)N2CCOCC2)N=C(c2ccc(OCCCO)cc2)O[C@@H]1c1ccccc1	0.156
C=C[C@@H](CO)N(Cc1ccc(OC)cc1)S(=O)(=O)c1ccc(Br)cc1	1.16
COc1ccc(CCNC(=O)[C@@]2(Sc3ccc(C)cc3)CC(=O)N(Cc3ccccc3C(F)(F)F)[C@@H]2c2ccc(CO)cc2I)cc1	-1.13
CCOC(=O)C[C@H]1[C@H](OC(=O)c2ccccc2-c2ccccc2)[C@@H](NC(=O)c2ccc3ccccc3n2)c2cc(OCCCO)ccc2N1C(=O)Cc1ccc(OC)cc1	0.253
C=CCN1Cc2ccccc2[C@@H]2OC(c3ccc(OCCCO)cc3)=N[C@]2(CC=C)C1=O	0.918

Compound	composite z-score
O=C(Cc1ccccc1)[C@H]1C2C=CCCC(c3ccccc3)=C2CN1Cc1ccccc1 (stereo not given in full)	0.219
C=CC[C@@]1(C(=O)NCCCOC)N=C(c2ccc(OCCCO)cc2)O[C@@H]1c1ccccc1N=[N+]=[N-]	-0.668
COc1cccc(C)c1NC(=O)O[C@H]1[C@H](OC(=O)Nc2ccc3c(c2)OCO3)[C@@H](OC(=O)Nc2ccc3c(c2)OCO3)[C@@H](OC)O[C@@H]1CO	1.11
C=CCC(OC(C)=O)[C@@H]1[C@@H](N(Cc2ccc(-c3ccccc3)cc2)C(=O)c2ccc(-c3ccccc3)cc2)c2cc(OCCCO)ccc2N1C(=O)c1ccc2ccccc2c1 (stereo not given in full)	0.0449
COC(=O)C(CC#Cc1ccc2c(c1)[C@]1(C(=O)N2)[C@H](c2ccc(O)cc2)N2[C@H](c3ccccc3)[C@H](c3ccccc3)OC(=O)[C@H]2[C@@H]1C(=O)NC[C@H](O)c1ccccc1)C(=O)OC	-0.207
COc1cccc(C)c1NC(=O)O[C@H]1[C@H](OC(=O)Nc2ccccc2-c2ccccc2)[C@H](OC(=O)Nc2ccccc2-c2ccccc2)[C@@H](OC)O[C@@H]1CO	0.561
CCCCC(CC)C(O)C1C=CC2C(=O)N(c3ccccc3)C(=O)C2N1Nc1ccccc1F (stereo not given)	0.136
C=CC[C@]1(C(=O)N2CCOCC2)COC(c2ccc(OCCCO)cc2)=N1	1.74
CCOC(=O)C[C@H]1[C@H](OC(=O)Cc2ccc3c(c2)OCO3)[C@@H](NC(=O)C2CCCCC2)c2cc(OCCCO)ccc2N1C(=O)c1ccccc1	-0.0429
O=C1O[C@@H](c2ccccc2)[C@@H](c2ccccc2)N2[C@@H](c3ccc(O)cc3)[C@]3(C(=O)Nc4ccc(C#CCCO)cc43)[C@@H](C(=O)N3CCN(c4ncccn4)CC3)[C@H]12	0.591
O[C@@H](Cc1ccccc1)[C@@H](/C=C/C1CC1)N(CC#Cc1ccccc1)Cc1ccccc1Br	-0.802
CCCC1(C(=O)OC)C=C2C(=C(C)C(=O)C2C)CN1 (stereo not given)	0.149
O=C1C2C=CC(C(O)c3ccco3)N(Nc3ccccc3F)C2C(=O)N1c1ccccc1 (stereo not given)	-0.615
COc1ccc([Si](C)(C)[C@@H]2[C@@H](CCO)O[C@]3(C(=O)N(Cc4ccccc4)c4ccc(N5C(=O)c6cccc7cccc5c67)cc43)[C@H]2C)cc1	-1.07
CC(C)=C1C(=O)C(c2ccccc2)=C2CN3C(=O)N(CCc4ccccc4)C(=O)[C@]3(Cc3ccc(C(F)(F)F)cc3)[C@H]21	-0.0473
CCCCCN1CC=CC23O[C@@H]4/C=C\CCC(C)OC(=O)C4[C@H]2C(=O)N(C(CO)C(C)C)[C@@H]3C1=O (stereo not given in full)	-1.36
COC(=O)[C@@]1(Cc2ccc(OC)cc2)[C@H]2c3cc(C(=O)N4CCCC4)n(CCO)c3C[C@H]2CN1C(=O)c1ccccc1	-0.48
